From PubChem BioAssay AID602373 (National Center for Advancing Translational Sciences (NCATS), 2012)
Values joined by “and” are separate entries in the source; they are usually repeats but may differ in a detail not shown here. Equal values may be shown once. Records with an inconclusive call do not appear. Values without a mark were called inactive. Active and inactive are the calls of the source. Calls come from the whole dose curve; as a rule, active = well fitted inhibition curve with a large enough effect; inconclusive = small, poorly fitted or top-dose-only effect; inactive = no such curve, though single readings can be large or run the other way.

Test: qHTS Assay for Inhibitors of Bacillus subtilis Sfp phosphopantetheinyl transferase (PPTase): Hepg2 Assay
Conditions: HepG2 cytotoxicity counter-screen; series mostly up to 46.1 µM; activity change, negative = inhibition: at the top concentration
Text: The covalent attachment of a phosphopantetheinyl (4'-PP) arm to a variety of synthases and other proteins is a key posttranslational protein modification. The 4'-PP is installed on the proteins post-translationally from coenzyme A (CoA) on a conserved serine residue by action of phosphopantetheinyl transferase (PPTase) enzymes. Phosphopantetheinylation is essential for synthase activity, and removal of the PPTase gene precludes natural product synthesis in microorganisms, or in the case of fatty acid biosynthesis, renders the organism unviable. PPTase enzymes belong to a distinct structural superfamily. Within bacteria, these enzymes are grouped into two classes based upon primary structure, the AcpS-Type and Sfp-Type PPTases.
Sfp-type PPTases, corresponding to an activator of surfactin production in Bacillus subtilis, are responsible for modifying type I polyketide and nonribosomal peptide synthases of prokaryotes. Sfp-type PPTases are responsible for the activation of a variety of pathogen-associated virulence factors. Among these compounds are toxins such as mycolactone from Mycobacterium ulcerans, siderophores such as vibriobactin from Vibrio cholerae or mycobactin from Mycobacterium tuberculosis, as well as the mycolic acids which form the waxy cell wall of Mycobacteria. The biosyntheses of these natural products are considered attractive targets for drug design.
In search of small molecule Sfp-PPTase inhibitors, a fluorescence quenching assay was developed for detection of Bacillus subtilis Sfp-PPTase enzymatic activity in a miniaturized high-throughput format. The consensus ybbr acceptor peptide […] was N-terminally labeled with Black Hole Quencher-2 (BHQ-2) and used in combination with rhodamine-labeled coenzyme A as a co-substrate.
Phosphopantetheinyl transfer is a process essential to cellular viability and maintenance in all forms of life. Cell-permeable and stable compounds acting as PPTase inhibitors are anticipated to be growth inhibitory agents. This assay sought to assess the toxicity of test compounds in the HepG2 hepatocarcinoma cells; a human cell line whose use additionally determines the toxicity of test article metabolites.
NIH Chemical Genomics Center [NCGC]
NIH Molecular Libraries Probe Centers Network [MLPCN]
Assay Submitter (PI): Michale Burkart, University of California, San Diego
Test compounds' toxicity was assessed by measuring cellular ATP content using a luciferase-coupled ATP quantitation assay (CellTiter-Glo; Promega, Madison, WI). In this assay, luminescent signal is proportional to amount of ATP, and thus to the number of metabolically competent cells. Briefly, Hepg2 cell suspension (5 uL, 4 x 10^5 cells/mL) was dispensed into 1,536-well tissue-culture treated white/solid bottom assay plates (Greiner Bio-One North America, Monroe, NC) using a Flying Reagent Dispenser (Aurora Discovery, Carlsbad, CA). Cells were incubated at 37 deg C for 6 hr to allow for cell attachment, followed by addition of compounds via pin tool (Kalypsys, San Diego, CA). After compound addition, plates were incubated for 48 hr at 37 deg C. At the end of the incubation period, CellTiter-Glo reagent (5 uL) was added, plates were incubated at room temperature in the dark for 30 min, and the luminescence intensity of each well was determined using a ViewLux plate reader (PerkinElmer, Shelton, CT). The positive control was 92 uM and 41 uM of tetra-N-Octylammonium bromide, and the negative control was DMSO.

Structure (SMILES) | activity change, negative = inhibition | Potency
Cc1ccc(N2CCN(C(=S)Nc3cc(C)ccn3)CC2)cc1 | -4.42% | –
Cc1cc(C)nc(NC(=S)N2CCN(c3ccc(Cl)cc3F)CC2)c1 | 1.76% | –
Cc1ccnc(NC(=S)N2CCCN(c3cccc(C(F)(F)F)c3)CC2)c1 | – | 25 µM (active)
Cc1cc(C)nc(NC(=S)N2CCN(c3ccc(N4CCCC4)nn3)CC2)c1 | 2.21% | –
FC(F)(F)c1cccc(N2CCN(C(=S)Nc3nccc4ccccc34)CC2)c1 | 1.47% | –
COc1cccc(NC(=S)N2CCN(c3ccc(Cl)c(Cl)c3)CC2)n1 | 4.44% | –
FC(F)(F)c1cccc(N2CCN(C(=S)Nc3cc4ccccc4cn3)CC2)c1 | -4.29% | –
Cc1ccnc(NC(=S)N2CCN(c3ccc(N)cc3)CC2)c1 | -12% | –
Cc1cc(C)nc(NC(=S)N2CCN(c3cc(C(F)(F)F)nc4ccc(C(F)(F)F)cc34)CC2)c1 | -2.74% | –
FC(F)(F)c1cccc(N2CCN(C(=S)Nc3ncnc4ccccc34)CC2)c1 | -5.29% | –
Cc1ccnc(NC(=O)N2CCN(c3cccc(C(F)(F)F)c3)CC2)c1 | – | 6.28 µM (active)
COc1cccc(NC(=S)N2CCN(c3cccc(C(F)(F)F)c3)CC2)n1 | – | 28.1 µM (active)
COc1cccc(NC(=S)N2CCN(c3ccc(C(F)(F)F)cc3[N+](=O)[O-])CC2)n1 | -3.46% | –
FC(F)(F)c1cc(N2CCN(C(=S)Nc3cc(Cl)ccn3)CC2)cc(C(F)(F)F)c1 | – | 15.8 µM (active)
Cc1cc(C)nc(NC(=S)N2CCN(c3ccc(Cl)c(Cl)c3Cl)CC2)c1 | 6.12% | –
Cc1cc(C)nc(NC(=S)N2CCN(c3ccc4c(c3)OCO4)CC2)c1 | 6.85% | –
Cc1cc(C)nc(NC(=C(C#N)C#N)N2CCN(c3cccc(C(F)(F)F)c3)CC2)c1 | – | inactive
Cc1cc(C)nc(NC(=S)N2CCN(c3ccc4ncccc4c3[N+](=O)[O-])CC2)c1 | 1.59% | –
Cc1ccnc(NC(=S)N2CCN(c3ccc(Cl)c(Cl)c3)CC2)c1 | – | 28.1 µM (active)
Cc1cc(NC(=S)N2CCN(c3cccc(C(F)(F)F)c3)CC2)nc2ccccc12 | -4.95% | –

Structure (SMILES) | activity change, negative = inhibition | Potency
Cc1ccnc(NC(=S)NCCN(C)c2cccc(C(F)(F)F)c2)c1 | 3.44% | –
COc1ccnc(NC(=S)N2CCN(c3ncc(C(F)(F)F)cc3Cl)CC2)c1 | 1.74% | –
Cc1ccnc(NC(=S)NC2CN(c3cccc(C(F)(F)F)c3)C2)c1 | – | 25 µM (active)
Cc1cc(C)nc(NC(=S)N2CCN(c3ccsc3)CC2)c1 | -8.98% | –
Cc1cc(C)nc(NC(=S)N2CCN(Cc3cccc4ccccc34)CC2)c1 | 2.15% | –
Cc1cc(C)nc(NC(=S)N2CCN(c3ccc4occc4c3)CC2)c1 | -5.28% | –
Cc1ccnc(NC(=S)N2CCN(c3cc(C(F)(F)F)cc(C(F)(F)F)c3)CC2)c1 | – | 7.91 µM (active)
Cc1cc(C)nc(NC(=S)N2CCN(c3nccs3)CC2)c1 | 6.89% | –
Cc1ccnc(NC(=S)N2CCN(c3cccc(C(F)(F)F)c3)CC2)c1 | – | 28.1 µM (active) and 9.96 µM (active) and 25 µM (active)
Cc1cc(C)nc(NC(=S)N2CCN(Cc3c(F)cccc3Cl)CC2)c1 | 4.35% | –
Cc1cc(C)nc(NC(=S)N2CCN(c3ccc4nonc4c3)CC2)c1 | 4.13% | –
Cc1cc(C)nc(NC(=S)N2CCN(c3nccc4ccccc34)CC2)c1 | -1.21% | –
Cc1cc(C)nc(NC(=S)N2CCN(c3nc4ccccc4s3)CC2)c1 | 1.77% | –
Cc1ccnc(NC(=S)N2CCN(c3cccc(C(F)(F)F)c3)C[C@@H]2C)c1 | -7.74% | –
S=C(Nc1cc(Cl)ccn1)N1CCN(c2ccc(Cl)cc2Cl)CC1 | -11.7% | –
COc1ccnc(NC(=S)N2CCN(c3cccc(Cl)c3Cl)CC2)c1 | -11.5% | –
Cc1ccnc(NC(=S)N2CCNCC2)c1 | -3.85% | –
Cc1cc(C)nc(NC(=S)N2CCN(c3ccc(C(F)(F)F)cc3[N+](=O)[O-])CC2)c1 | -9.46% | –
FC(F)(F)c1cccc(N2CCN(C(=S)Nc3cc(C(F)(F)F)ccn3)CC2)c1 | – | 19.9 µM (active)
Cc1cc(C)nc(Nc2nnc(N3CCN(c4cccc(C(F)(F)F)c4)CC3)s2)c1 | -11.6% | –
